Source: PubChem BioAssay
Rv3671c protease: Rv3671c (M. tuberculosis) protease inhibition. P9WHR9. inhibition, % at 5.96 µM. 0.048% of 320,000 active. AID 2606; in the data active means inhibition above about 38%;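 further: extracellular domain of Rv3671c used as enzyme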
Target sequence (P9WHR9 whole entry, looked up, the tested form may be a part): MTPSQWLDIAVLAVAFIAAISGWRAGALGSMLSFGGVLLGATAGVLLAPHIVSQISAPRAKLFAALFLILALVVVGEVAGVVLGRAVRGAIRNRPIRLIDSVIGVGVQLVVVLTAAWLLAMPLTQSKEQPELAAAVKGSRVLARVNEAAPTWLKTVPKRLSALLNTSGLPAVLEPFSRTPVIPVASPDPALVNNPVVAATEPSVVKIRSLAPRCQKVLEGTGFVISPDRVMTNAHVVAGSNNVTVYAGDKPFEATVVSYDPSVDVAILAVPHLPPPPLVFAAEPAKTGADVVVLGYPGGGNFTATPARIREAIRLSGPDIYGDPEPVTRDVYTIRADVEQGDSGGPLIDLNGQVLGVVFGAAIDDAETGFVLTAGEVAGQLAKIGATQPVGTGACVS
FBA Mtb inh: Mtb fructose-bisphosphate aldolase inhibition; inhibition, % at 1 µM; AID 588726; 2.3% of 360,000 active; P9WQA3; purified M. tuberculosis FBA, fluorescence read-out
GDH-TPI counter-1: inhibits GDH-TPI coupling enzymes, artifact for Mtb FBA screen; GDH-TPI coupled enzyme counterscreen, NADH absorbance; inhibition, % at 4.8 µM; 1.2% of 360,000 active; AID 588335; in the data active means inhibition above about 30%
UGM FP inh: inhibitors of M. tuberculosis UDP-galactopyranose mutase | P9WIQ1 | purified UGM, fluorescence polarization probe displacement | inhibition, % at 10 µM | 0.06% of 320,000 active | AID 504406; in the data active means inhibition above about 10%, passing the limit was not always enough
Mtb FBA confirm: Mtb FBA inhibition, confirmed | shares compounds with FBA Mtb inh | purified M. tuberculosis FBA, fluorescence read-out | inhibition, % at 1 µM | 78% of 5,600 active
GDH-TPI counter-2: inhibits GDH-TPI coupling enzymes, flagging Mtb FBA hits | GDH-TPI coupled enzyme counterscreen, fluorescence | inhibition, % at 1 µM | AID 652141 | shares compounds with FBA Mtb inh | 81% of 5,600 active; in the data active means inhibition above about 10%
Of the large screens only hits and unclear results are named; the others gave an inactive call (follow-up assays come after a bar, where shown). An excerpt weighted towards active compounds, which were near 3.5% of everything screened. Unless noted, no stated cut-off is given here; in the data, active means inhibition above about 27%; inactive means the rest.

O=C(c1ccco1)N1CCN(C(=O)c2ccco2)CC1	none (no result: Rv3671c protease, GDH-TPI counter-1, UGM FP inh)
CCOC(=O)C[C@@H](C#N)NC(=O)[C@@H]1CCCN1C(=O)[C@@H](NC(=O)c1ccc(N)c(Cl)c1)C(C)(C)C	none (no result: Rv3671c protease, UGM FP inh)
Cc1ccn2cc(CCNC(=O)CC(C)(C)C)nc2c1	FBA Mtb inh 26.9 | Mtb FBA confirm 45.3 | GDH-TPI counter-2 29.1
COc1cccc2c1cc1c(=O)n(CC(=O)NCc3ccccn3)nc(C)n12	none
Cc1ccn2cc(-c3cccc(NC(=O)CCC(=O)O)c3)nc2c1	FBA Mtb inh 44.0 | Mtb FBA confirm 44.7 | GDH-TPI counter-2 33.6
Cc1ccc(C(c2nc3ccccc3[nH]2)n2c(-c3ccccc3)nc3ccccc32)cc1 (stereo unspecified)	FBA Mtb inh 28 (no result: Rv3671c protease, GDH-TPI counter-1, UGM FP inh) | Mtb FBA confirm inactive | GDH-TPI counter-2 inactive
O=C(/C=C/c1cccc(Cl)c1)NCc1cccs1	none
COC(=O)C1CCN(C(=O)COc2ccc(S(=O)(=O)N3CCOCC3)cc2Cl)CC1	none
Cc1nc2scc(C)n2c(=O)c1S(=O)(=O)NCc1ccccc1Cl	FBA Mtb inh 34 | Mtb FBA confirm 180 | GDH-TPI counter-2 132
CNC(=O)/C(C#N)=C/c1c(N2CCN(C)CC2)nc2c(C)cccn2c1=O	FBA Mtb inh 28 | Mtb FBA confirm 62 | GDH-TPI counter-2 59
Cc1cc(=O)oc2cc(OCC(=O)N3c4ccccc4NC(=O)C3(C)C)ccc12	FBA Mtb inh 33.6 | Mtb FBA confirm 107.3 | GDH-TPI counter-2 87.2
CCCc1cc(=O)oc2cc(C)cc(OCC(=O)NCCCn3ccnc3)c12	FBA Mtb inh 57 | Mtb FBA confirm 88 | GDH-TPI counter-2 65
Cc1ccccc1OCCNC(=O)CSc1ccc(C(F)(F)F)cc1[N+](=O)[O-]	none
COc1cccc(CN2CCNC(=O)C2CC(=O)NCCCN2CCCC2=O)c1 (stereo unspecified)	none
O=c1nc2ccccn2c2ccc(S(=O)(=O)N3CCCCC3)cc12	FBA Mtb inh 98.8 | Mtb FBA confirm 111.2 | GDH-TPI counter-2 84.6
O=c1c2ccccc2n(CC(O)CN2CCOCC2)c2ccccc12 (stereo unspecified)	FBA Mtb inh 33 | Mtb FBA confirm inactive | GDH-TPI counter-2 inactive
CCN1C(=O)CS/C1=N\S(=O)(=O)c1ccc(C)cc1	FBA Mtb inh 47.0 | Mtb FBA confirm 76.9 | GDH-TPI counter-2 79.3
O=c1/c(=C/c2ccccn2)sc2n1CN(c1ccccc1)CN=2	none
COc1cc(OC)c(C2=NOC(C(=O)Nc3ccc4c(c3)OCO4)C2)cc1Cl (stereo unspecified)	FBA Mtb inh 57.1 | Mtb FBA confirm 52.8 | GDH-TPI counter-2 42.4
COC(=O)N(C)C[C@H]1OCc2cn(nn2)CCCC(=O)N([C@@H](C)CO)C[C@@H]1C	none (no result: Rv3671c protease, GDH-TPI counter-1, UGM FP inh)
Cc1cc(=O)oc2c(C)c(OCC(=O)NCCCn3ccnc3)ccc12	none
Cc1ccc(S(=O)(=O)Nc2ncccn2)cc1	none
CC1(C)Cc2c(c(-c3ccco3)[nH]c(=O)c2C#N)CS1	FBA Mtb inh 30 | Mtb FBA confirm inactive | GDH-TPI counter-2 17
Cc1[nH]n2c(=O)c3c(nc2c1-c1cccc2ccccc12)CCC3	FBA Mtb inh 50.8 | Mtb FBA confirm 132.2 | GDH-TPI counter-2 96.2
Cc1cc(=O)oc2cc(OCC(=O)N3CCC(C(=O)O)(c4ccccc4)CC3)ccc12	FBA Mtb inh 27.8 | Mtb FBA confirm inactive | GDH-TPI counter-2 26.1
COc1ccc2c(c1)nc(-c1cccc(Br)c1)c(=O)n2C(c1ccccn1)c1nc2ccccc2[nH]1 (stereo unspecified)	FBA Mtb inh 53 (no result: Rv3671c protease, GDH-TPI counter-1, UGM FP inh) | Mtb FBA confirm 68 | GDH-TPI counter-2 47
CCc1cc(=O)oc2cc(OCC(=O)NC3CC(C)(C)NC(C)(C)C3)ccc12	none
COc1ccccc1OCCC(=O)OCC(=O)NC(C)c1ccccc1 (stereo unspecified)	none
CCN1CCN(Cc2c(O)ccc3c(=O)c(-c4ccc(OC)c(OC)c4)c(C)oc23)CC1	FBA Mtb inh 41 | Mtb FBA confirm 62 | GDH-TPI counter-2 51
CCCCN(C(=O)NC(=O)C1=C(N2CCOCC2)/C(=C/c2ccccc2)CC1)S(C)(=O)=O	FBA Mtb inh 44 | Mtb FBA confirm 128 | GDH-TPI counter-2 83
CSc1nc2c(c(=O)[nH]1)C(c1ccccc1)C1=C(CC(C)(C)CC1=O)N2 (stereo unspecified)	FBA Mtb inh 29 | Mtb FBA confirm 68 | GDH-TPI counter-2 45
Cn1ccc2c(-c3ccc4[nH]ccc4c3)cc3c(c21)C1CCC3O1 (stereo unspecified)	FBA Mtb inh 47.4 (no result: Rv3671c protease, GDH-TPI counter-1, UGM FP inh) | Mtb FBA confirm 57.0 | GDH-TPI counter-2 38.5
CCOCCCn1c(=NC(C)=O)c(C(=O)OCC)cc2c(=O)n3ccccc3nc21	none
COc1ccc(NC(=O)c2cnn(-c3ccccc3)c2C)cc1OC	none
CCN1CCCC1Cn1cnc2c([nH]c3ccc(C)cc32)c1=O (stereo unspecified)	FBA Mtb inh 37.2 | Mtb FBA confirm 59.5 | GDH-TPI counter-2 37.3
Nn1c(SCC(=O)NC2CCS(=O)(=O)C2)nc2scc(-c3ccccc3)c2c1=O (stereo unspecified)	none
CCCc1nc(SCC(=O)N2CCCCCC2)c2c(=O)n(C)c(=O)n(C)c2n1	none (no result: FBA Mtb inh, GDH-TPI counter-1)
NNC(=O)c1cc(-c2cccs2)nc2ccccc12	FBA Mtb inh 44 | Mtb FBA confirm 110 | GDH-TPI counter-2 92
COCCCNc1ncnc2c1sc1nc(-c3ccco3)c3c(c12)CC(C)(C)OC3	FBA Mtb inh 39, GDH-TPI counter-1 39 | Mtb FBA confirm 98 | GDH-TPI counter-2 94
CC(C)c1ccc(S(=O)(=O)N2CCN(CC(O)CN3CCOCC3)CC2)cc1 (stereo unspecified)	FBA Mtb inh 50.9 | Mtb FBA confirm 81.8 | GDH-TPI counter-2 69.5
COc1ccccc1CNS(=O)(=O)c1c(C)nc2scc(C)n2c1=O	none
COc1ccc(OC)c(/C=C/C(=O)N(C)CC(=O)Nc2ccc(C)cc2)c1	none
Nc1c(C(=O)NC2CCCC2)c2nc3ccccc3nc2n1CC1CCCO1 (stereo unspecified)	FBA Mtb inh 47 | Mtb FBA confirm active | GDH-TPI counter-2 active
COCCOC(=O)C1=C(C)NC(=O)NC1c1c(Cl)nc2c(C)cccn2c1=O (stereo unspecified)	none (no result: FBA Mtb inh, GDH-TPI counter-1)
CN(C(=O)c1cccs1)c1ccccc1C(=O)O	FBA Mtb inh 27.0 | Mtb FBA confirm inactive | GDH-TPI counter-2 inactive
CCN(CC)S(=O)(=O)c1cc(OC)c(Cl)cc1OC	none
O=C(O)c1ccc(/C=N/n2cc(-c3ccccc3)[nH]c2=S)cc1	FBA Mtb inh 37.4 | Mtb FBA confirm 49.6 | GDH-TPI counter-2 38.3
COc1cc(CC(=O)N2CCN(S(=O)(=O)c3ccc(C)cc3)CC2)cc(OC)c1OC	none
Cc1nc2oc3c(NCC4CCCO4)ncnc3c2c2c1COC(C)(C)C2 (stereo unspecified)	FBA Mtb inh 102 | Mtb FBA confirm active | GDH-TPI counter-2 185
O=C(COC(=O)[C@@H]1CC(O)CN1S(=O)(=O)c1ccc(Cl)cc1)NC(=O)NCc1ccccc1 (stereo partly specified)	none
c1ccn2cc(-c3ccc4c(c3)OCCO4)nc2c1	FBA Mtb inh 79.7 | Mtb FBA confirm 90.6 | GDH-TPI counter-2 89.8
Cc1ccc2cc(C#N)c(NCc3ccccc3)nc2c1	FBA Mtb inh 32 | Mtb FBA confirm 53 | GDH-TPI counter-2 44
COc1ccc(C2CC(C(C)(C)C)=NN2c2ccc(S(N)(=O)=O)cc2)cc1 (stereo unspecified)	none (no result: Rv3671c protease, UGM FP inh)
CCOC(=O)c1nc2sc3c(c2c(=O)[nH]1)CCC(C)C3 (stereo unspecified)	FBA Mtb inh 101.0 | Mtb FBA confirm 74.0 | GDH-TPI counter-2 57.4
COc1ccc(C(=O)Nc2nnc(SCC(=O)NCc3ccco3)s2)c(OC)c1	none
N#C/C(=N\Nc1ccccc1Cl)C(=O)c1ccccc1	none
